Inconclusive results are not listed. Calls of active or inactive are those of the source. Calls follow the shape of the dose curve; as a rule, active = well fitted inhibition curve with a large enough effect; inconclusive = small, poorly fitted or top-dose-only effect; inactive = flat fitted curve, though single readings scatter. Where a SMILES comes first, the peptide text is derived from it. [ ]: non-standard residue; d: D form. pGlu = O=C1CC[C@@H](C(=O)O)N1; Thz = O=C(O)[C@@H]1CSCN1
The compounds below were run on CP266 (assay: qHTS profiling for inhibitors of Plasmodium falciparum proliferation (AID 504749; also: nearly all actives have a fitted effect of over 60% in size;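 as to activity, negative = inhibition: 0% = DMSO vehicle and full inhibition = artemisinin control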)). Details: P. falciparum in erythrocytes, SYBR Green DNA, 72 h; series mostly up to 28.7 µM; activity, negative = inhibition: at the top concentration.
In short: (§1)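 Quantitative HTS: compounds pinned into medium, infected erythrocytes added (0.3% parasitemia, 2.5% hematocrit), 72 h culture at 37 C under 5% CO2. Saponin/Triton lysis with SYBR Green I, overnight RT, then fluorescence read.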
Potency is read from the fitted curve at half-maximal effect.

| Compound | activity, negative = inhibition | Potency |
| --- | --- | --- |
| O=C1CC[C@@H](C(=O)N2CSC[C@H]2C(=O)O)N1 ([pGlu]-[Thz]-OH) | 5.58% (inactive) |  |
| Cc1c(Nc2ncccc2C(=O)O)cccc1C(F)(F)F | 4.06% [at 12.8 µM] (inactive) |  |
| O=C(O)c1ccccc1Nc1cccc(C(F)(F)F)c1 | 5.41% (inactive) |  |
| CC(C(=O)O)c1ccc2c(c1)[nH]c1ccc(Cl)cc12 (stereo not drawn) | 4.15% (inactive) |  |
| CC1(C)C[C@@H]1C(=O)N/C(=C\CCCCSC[C@H](N)C(=O)O)C(=O)O | 0.788% (inactive) |  |
| Cc1cc(O)c2ccccc2c1O | 18.8% (inactive) |  |
| Nc1ccc(C(=O)O)c(O)c1 | -0.766% (inactive) |  |
| C=C(Nc1ccc(OCC)cc1)Nc1ccc(OCC)cc1 |  | inactive |
| CCCCC[C@H](O)/C=C/[C@@H]1[C@@H](C/C=C\CCCC(=O)O)[C@@H](O)C[C@H]1O | 3.89% (inactive) |  |
| [O-][n+]1ccccc1SSc1cccc[n+]1[O-] |  | 1510 nM (active) |
| CCCCCCCCCCCCCCCC(=O)OC(C)C | 0.394% (inactive) |  |
| Clc1ccccc1-c1nc(-c2ccncc2)no1 | -27.2% (inactive) |  |
| CN1[C@@H]2CC[C@H]1CC(OC(=O)C(CO)c1ccccc1)C2 (stereo partly drawn) | 3.67% (inactive) |  |
| COc1ccc(-c2cc(=S)ss2)cc1 | -8.35% (inactive) |  |
| O=C(O)[C@H](CC(=O)N1C[C@H]2CCCC[C@H]2C1)Cc1ccccc1 | -0.0924% (inactive) |  |
| Cc1ccccc1CNc1ncnc2c1ncn2C1OC(CO)C(O)C1O (stereo not drawn) | 2.86% (inactive) |  |
| C#C[C@]1(O)CC[C@H]2[C@@H]3CCc4cc(O)ccc4[C@H]3CC[C@@]21C | 4.78% (inactive) |  |

| Compound | activity, negative = inhibition | Potency |
| --- | --- | --- |
| COc1cc(/C=C/C(=O)N2CCN(CC(=O)N3CCCC3)CC2)cc(OC)c1OC | -9.92% (inactive) |  |
| Cc1ccc(O)c(-n2nc3ccccc3n2)c1 | -0.0384% (inactive) |  |
| O=C(O)COc1ccc(C(=O)c2cccs2)c(Cl)c1Cl |  | inactive |
| Cc1ccc(C(=O)c2ccc(CC(=O)O)n2C)cc1 | 8.01% [at 12.8 µM] (inactive) |  |
| CCCOC(=O)c1ccc(O)cc1 | 0.426% (inactive) |  |
| C=CC(N)CCC(=O)O (stereo not drawn) | -7.21% (inactive) |  |
| C=CCCCCCCCCC(=O)O | 10.9% (inactive) |  |
| COc1ccc(/C=C/C(=O)Nc2ccccc2C(=O)O)cc1OC | -18.4% (inactive) |  |
| O=C(OCc1ccccc1)c1ccccc1 | -0.392% (inactive) |  |
| c1ccc2sc(SN3CCOCC3)nc2c1 | 2.15% (inactive) |  |
| CCCCCCCCCCCCCCCCCC(=O)O | 3.78% (inactive) |  |
| COc1cc2c3cc1Oc1cc(ccc1O)C[C@@H]1c4c(cc(OC)c(O)c4Oc4ccc(cc4)C[C@@H]3N(C)CC2)CC[N+]1(C)C | -1.13% (inactive) |  |
| O=C(Nc1ccc(C(=O)O)c(O)c1)c1ccccc1 | 4.35% (inactive) |  |
| C=CCN1C(=O)C(CC(C)C)NC1=S (stereo not drawn) |  | inactive |
| CC1(C)S[C@@H]2[C@H](NC(=O)[C@H](NC(=O)N3CCN(S(C)(=O)=O)C3=O)c3ccccc3)C(=O)N2[C@H]1C(=O)O | 2.34% (inactive) |  |
| O=C(O)Cc1ccc(-c2ccccc2)cc1 | -3.88% [at 12.8 µM] (inactive) |  |
| CCOC(=O)c1ccccc1O | 1.19% (inactive) |  |

What follows are compounds tested on CP268 in the same assay as above. Details: P. falciparum in erythrocytes, SYBR Green DNA, 72 h; series mostly up to 28.7 µM; activity, negative = inhibition: at the top concentration.
In short: as §1

| Compound | activity, negative = inhibition | Potency |
| --- | --- | --- |
| O=C1CC[C@@H](C(=O)N2CSC[C@H]2C(=O)O)N1 ([pGlu]-[Thz]-OH) | 6.48% (inactive) |  |
| Cc1c(Nc2ncccc2C(=O)O)cccc1C(F)(F)F | -3.49% [at 12.8 µM] (inactive) |  |
| O=C(O)c1ccccc1Nc1cccc(C(F)(F)F)c1 | -6.78% (inactive) |  |
| CC(C(=O)O)c1ccc2c(c1)[nH]c1ccc(Cl)cc12 (stereo not drawn) | -0.485% (inactive) |  |
| CC1(C)C[C@@H]1C(=O)N/C(=C\CCCCSC[C@H](N)C(=O)O)C(=O)O | -5.48% (inactive) |  |
| Cc1cc(O)c2ccccc2c1O | -0.556% (inactive) |  |
| Nc1ccc(C(=O)O)c(O)c1 | 1.4% (inactive) |  |
| C=C(Nc1ccc(OCC)cc1)Nc1ccc(OCC)cc1 |  | inactive |
| CCCCC[C@H](O)/C=C/[C@@H]1[C@@H](C/C=C\CCCC(=O)O)[C@@H](O)C[C@H]1O | 6.09% (inactive) |  |
| [O-][n+]1ccccc1SSc1cccc[n+]1[O-] |  | 849 nM (active) |
| CCCCCCCCCCCCCCCC(=O)OC(C)C | 4.84% (inactive) |  |
| Clc1ccccc1-c1nc(-c2ccncc2)no1 | 0.889% (inactive) |  |
| CN1[C@@H]2CC[C@H]1CC(OC(=O)C(CO)c1ccccc1)C2 (stereo partly drawn) | -0.231% (inactive) |  |
| COc1ccc(-c2cc(=S)ss2)cc1 | -6.18% (inactive) |  |
| O=C(O)[C@H](CC(=O)N1C[C@H]2CCCC[C@H]2C1)Cc1ccccc1 | -4.77% (inactive) |  |
| Cc1ccccc1CNc1ncnc2c1ncn2C1OC(CO)C(O)C1O (stereo not drawn) | 0.868% (inactive) |  |
| C#C[C@]1(O)CC[C@H]2[C@@H]3CCc4cc(O)ccc4[C@H]3CC[C@@]21C | -8.71% (inactive) |  |

| Compound | activity, negative = inhibition | Potency |
| --- | --- | --- |
| COc1cc(/C=C/C(=O)N2CCN(CC(=O)N3CCCC3)CC2)cc(OC)c1OC | 3.39% (inactive) |  |
| Cc1ccc(O)c(-n2nc3ccccc3n2)c1 | 5.69% (inactive) |  |
| O=C(O)COc1ccc(C(=O)c2cccs2)c(Cl)c1Cl |  | inactive |
| Cc1ccc(C(=O)c2ccc(CC(=O)O)n2C)cc1 | 0.33% [at 12.8 µM] (inactive) |  |
| CCCOC(=O)c1ccc(O)cc1 | -1.21% (inactive) |  |
| C=CC(N)CCC(=O)O (stereo not drawn) | -6.52% (inactive) |  |
| C=CCCCCCCCCC(=O)O | -1.48% (inactive) |  |
| COc1ccc(/C=C/C(=O)Nc2ccccc2C(=O)O)cc1OC | -5.66% (inactive) |  |
| O=C(OCc1ccccc1)c1ccccc1 | 5.21% (inactive) |  |
| c1ccc2sc(SN3CCOCC3)nc2c1 | -11% (inactive) |  |
| CCCCCCCCCCCCCCCCCC(=O)O | 0.755% (inactive) |  |
| COc1cc2c3cc1Oc1cc(ccc1O)C[C@@H]1c4c(cc(OC)c(O)c4Oc4ccc(cc4)C[C@@H]3N(C)CC2)CC[N+]1(C)C | -6.02% (inactive) |  |
| O=C(Nc1ccc(C(=O)O)c(O)c1)c1ccccc1 | -4.13% (inactive) |  |
| C=CCN1C(=O)C(CC(C)C)NC1=S (stereo not drawn) |  | inactive |
| CC1(C)S[C@@H]2[C@H](NC(=O)[C@H](NC(=O)N3CCN(S(C)(=O)=O)C3=O)c3ccccc3)C(=O)N2[C@H]1C(=O)O | 2.36% (inactive) |  |
| O=C(O)Cc1ccc(-c2ccccc2)cc1 | -1.92% [at 12.8 µM] (inactive) |  |
| CCOC(=O)c1ccccc1O | -2.54% (inactive) |  |
